The source of these data is PubChem BioAssay AID504834 (National Center for Advancing Translational Sciences (NCATS), 2011).

Structures are written as SMILES. The campaign covered roughly 320,000 compounds. About 22,000 (6.9%) were called active. Roughly 27% stayed inconclusive and do not appear here. This excerpt belongs to a sample that is enriched for actives. Values without a mark were called inactive. Calls follow the shape of the dose curve; as a rule, active = well fitted inhibition curve with a large enough effect; inconclusive = small, poorly fitted or top-dose-only effect, or another doubt; inactive = no such curve, though single readings can be large or run the other way.
% is scaled to controls: 0 for no effect and ±100 for the full control effect; potency is read from the fitted curve at half-maximal effect.

The assay is described as follows: Primary qHTS for delayed death inhibitors of the malarial parasite plastid, 96 hour incubation. The settings on record: P. falciparum luciferase reporter growth; series mostly up to 28.7 µM; activity change, negative = inhibition: at the top concentration. In outline: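 Cell-based qHTS: luciferase-tagged P. falciparum in erythrocytes (2% hematocrit, 0.05% parasitemia final) incubated with compounds for 96 hours, 37 C, 5% CO2; luciferase detection reagent then added and luminescence measured.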
Background: In qHTS, concentration-response curves come from the screen itself.
On to `CN(CC(=O)Nc1ccc(F)c(F)c1F)C(=O)Cn1cnc2c1c(=O)n(C)c(=O)n2C`, for which the “activity change, negative = inhibition” value was -15%.

Regarding `Oc1ccc(Br)cc1/C=N/Nc1ccccn1`, the “activity change, negative = inhibition” value was -4.24%.

For `Cc1cccc([C@@H]2[C@@H]3C(=O)N(C)C(=O)[C@@H]3[C@@H]3C(=O)Nc4ccccc4C(=O)N23)c1`, the “activity change, negative = inhibition” value is 35.7%.

With `Cc1c(Cl)cccc1NC(=S)NCC(O)c1ccccc1` (stereo not given), the “activity change, negative = inhibition” value was 0%.

Turning to `O=C(CNC(=O)c1ccc2ccccc2c1)Nc1ncccc1O`, the “activity change, negative = inhibition” value is 127%.

Take `O=C(C1=C[C@H](c2coc3ccccc3c2=O)C[C@H](OCc2ccc(CO)cc2)O1)N1CCOCC1`: the “activity change, negative = inhibition” value is -21.6%.

In the case of `CC(C)c1ccc(OCC(O)CN2CCN(c3ccccn3)CC2)cc1` (stereo not given), the “activity change, negative = inhibition” value was 399%.

For the compound `COc1cccc2c(=O)n(CC(=O)N3CCCCCC3)ccc12`, the “activity change, negative = inhibition” value is -12.4%.

Take `COc1cccc(-c2cccc(NC(=O)C3CCN(C4CCC4)CC3)c2)c1`: the “activity change, negative = inhibition” value was 30.6%.

`Cc1nc(COc2cccc(Cl)c2)sc1C(=O)/C=C/N(C)C`: the “activity change, negative = inhibition” value is 25.9%.

For `Cc1cccc(C)c1NC(=O)CSc1nnc(-c2ccccc2)n1Cc1ccc2c(c1)OCO2`, the “activity change, negative = inhibition” value was 5.46%.

`CCCCn1c(N)c(N2CCOCC2)c(=O)n(CC(=O)NCCc2ccccc2)c1=O`: the “activity change, negative = inhibition” value was 15.5%.

`[O-][N+]12CCCCC1CCCC2CO` (stereo not given): the “activity change, negative = inhibition” value is 2.61%.

With `COc1cc2cc(C(=O)N/N=C/c3cccc(OC)c3OC)[nH]c2cc1OC`, the “activity change, negative = inhibition” value is -29.6%.

`O=C(COc1ccc2c3c(c(=O)oc2c1)CCC3)NC1CCCCC1`: the “activity change, negative = inhibition” value was 0%.

For `COc1ccc(C(=O)/C=C/c2cccnc2)c(OC)c1`, the “activity change, negative = inhibition” value is 45%.

Turning to `CC(CN1CCCCC1)c1ccccc1` (stereo not given), the “activity change, negative = inhibition” value was 8.4%.

Consider `Cc1ccc(-c2nn(-c3ccccc3)cc2C(=O)NC2CCC(O)CC2)cc1` (stereo not given), for which the “activity change, negative = inhibition” value is 34.1%.

As for `COc1ccc2c(C)cc(SCC(=O)NCC3CCCO3)nc2c1` (stereo not given), the “activity change, negative = inhibition” value was -2.69%.

Consider `O=C(/C=C/c1ccccc1[N+](=O)[O-])OC1CCCCC1=O` (stereo not given), for which the “activity change, negative = inhibition” value was 22.2%.

With `COc1cc(OC)cc(-c2nc3nc(C)c(CCC(=O)NCc4ccco4)c(C)n3n2)c1`, the “activity change, negative = inhibition” value is 24.9%.

As to `CCOC(=O)N1CCN(CC(=O)Nc2ccc(F)cc2)CC1`, the “activity change, negative = inhibition” value was 232%.

On to `COc1ccc(CC(=O)Nc2c3c(nn2-c2cccc(Cl)c2)CS(=O)C3)cc1` (stereo not given), for which the Potency is 1.47 µM (active).

`CC(C)S(=O)(=O)c1csc(NC(=O)Nc2ccc(Cl)cc2)c1Cl`: the Potency was 1.17 µM (active).

On to `Cc1cccc(-n2nc3c(c2NC(=O)c2cc4ccccc4o2)CS(=O)(=O)C3)c1`, for which the “activity change, negative = inhibition” value was -14.9%.

As for `CN(C)c1ccc(/C=C/C(=O)c2ccc(O)cc2)cc1[N+](=O)[O-]`, the “activity change, negative = inhibition” value was -16.4%.

As for `Clc1ccc(CN2CCCCCC2)cc1Cl`, the Potency was 11.7 µM (active).

Take `N#Cc1nc(Cc2cccc3ccccc23)oc1NCc1ccc2c(c1)OCO2`: the Potency was 14.7 µM (active).

Turning to `CCS(=O)(=O)N1CCN(C(=O)c2cccs2)CC1`, the Potency is 4.65 µM (active).

Consider `COc1cccc(N2C(=O)CN(Cc3ccccc3)C2=S)c1`, for which the Potency was 1.31 µM (active).
